# Laboratory results: PubChem BioAssay AID2551 (National Center for Advancing Translational Sciences (NCATS), 2010)
# Among all 310,000 compounds or so, about 17,000 (5.5%) were called active. Another 11% or so got no clear call; they are omitted. The call rests on the fitted dose curve; in most records, active means well fitted inhibition curve with a large enough effect; inconclusive means small, poorly fitted or top-dose-only effect, or effect the other way; inactive means no such curve, though single readings can be large or run the other way. For the sample, actives were picked, then their nearest neighbours and some compounds at random.
# Molecular target: Nuclear receptor ROR-gamma (Mus musculus) (UniProt P51450)
# Sequence (P51450 whole entry, looked up): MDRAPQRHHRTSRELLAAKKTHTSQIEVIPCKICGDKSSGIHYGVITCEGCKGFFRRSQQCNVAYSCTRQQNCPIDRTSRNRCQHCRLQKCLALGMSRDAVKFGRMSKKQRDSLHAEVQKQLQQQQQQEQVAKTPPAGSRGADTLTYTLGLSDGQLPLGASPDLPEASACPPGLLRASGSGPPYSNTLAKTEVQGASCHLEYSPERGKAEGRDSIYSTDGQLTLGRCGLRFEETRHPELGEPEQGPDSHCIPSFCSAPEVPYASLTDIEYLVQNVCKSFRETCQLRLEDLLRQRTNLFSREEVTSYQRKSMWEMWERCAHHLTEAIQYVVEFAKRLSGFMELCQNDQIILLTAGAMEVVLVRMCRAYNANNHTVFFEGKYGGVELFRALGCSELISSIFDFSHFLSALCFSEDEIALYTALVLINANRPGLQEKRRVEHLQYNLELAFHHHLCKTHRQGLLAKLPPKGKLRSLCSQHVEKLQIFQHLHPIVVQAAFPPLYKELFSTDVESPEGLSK
# Assay: qHTS for inhibitors of ROR gamma transcriptional activity; further: nearly all actives have a fitted effect of over 60% in size
# Conditions: Drosophila S2 Gal4-RORgamma UAS-luciferase reporter, 20 h; series mostly up to 53.6 µM; activity change, negative = inhibition: at the top concentration
# In short: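 Schneider cells (Drosophila), stable Gal4 DBD–ROR gamma + UAS-luc; 1 hr cmpd preincubation; Cu2+ induction 700 uM final; 20 hr ambient; luminescence.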
# On the % scale 0 is the no-effect control and ±100 the full control effect; potency means the concentration at half of the fitted maximal effect.
SMILES,"activity change, negative = inhibition",Potency
CC(=O)c1cccc(NC(=O)COc2ccc(S(=O)(=O)N3CCOCC3)cc2)c1,4.94% (inactive),–
CCCn1c(C(O)c2ccc(OCC)cc2)nc2ccccc21 (centres undefined),-25.6% (inactive),–
O=c1[nH]cnc2c1c(-c1ccccc1)cn2-c1ccc(F)cc1,18.3% (inactive),–
CC(NCC(=O)Nc1cc(Cl)cc(Cl)c1)c1ccccc1 (centres undefined),-2.11% (inactive),–
CCCCC(CC)CNC(=O)CCCCn1c(=O)[nH]c2ccsc2c1=O (centres undefined),-18.2% (inactive),–
CCC1(C)Cc2c(sc3nc(SC)nc(N)c23)CO1 (centres undefined),1.66% (inactive),–
NC(=O)N1CCc2ccccc21,1.35% (inactive),–
Cc1cc(Nc2ccccc2)nc(N)n1,8.21% (inactive),–
Cc1ccc(CSCC(N)C(=O)O)cc1 (centres undefined),4.89% (inactive),–
O=C(N/N=C/c1ccc([N+](=O)[O-])o1)c1cn(-c2ccccc2)nc1-c1ccc(F)cc1,-38.7% (inactive),–
COc1ccc(-c2nn(-c3ccccc3)cc2/C=N/Nc2ccccn2)cc1OC,–,7.08 µM (active)
O=C(Cn1ccc2cc(S(=O)(=O)N3CCCC3)ccc21)NCc1ccccc1,4.66% (inactive),–
COc1cc(C(=O)NCc2ccncc2)cc(Br)c1OCc1ccccc1,18.5% (inactive),–
CCCn1c(C2CCCN2c2nc(-c3ccc(C)cc3)cs2)nc2cc(Cl)c(N3CCCCC3)cc21 (centres undefined),–,10 µM (active)
Cc1cccc(N2CCN(c3ccc(NC(=O)/C=C\C(=O)O)cc3)CC2)c1,8.37% (inactive),–
COCC(=O)N1CCc2ccc(NC(=O)c3ccccc3Cl)cc2C1,8.09% [at 1.91 µM] (inactive),–
CC1CCCCN1C(=O)Cn1c(=O)oc2cc(S(=O)(=O)N3CCCCC3)ccc21 (centres undefined),11.6% (inactive),–
COc1ccc(C2c3[nH]c4ccccc4c3CCN2CCCn2cccn2)cc1C (centres undefined),-4.28% (inactive),–
CCCCn1c(=S)[nH]c2ccccc2c1=O,–,2.82 µM (active)
COC(=O)c1cc(-c2cccs2)nc2ccccc12,0.58% (inactive),–
C=CC(COCc1ccccc1)N(Cc1ccccc1)S(=O)(=O)c1ccccc1Br (centres undefined),–,7.94 µM (active)
CCCc1cc(C(=O)N2CCCC(CO)(CCCc3ccccc3)C2)n(C)n1 (centres undefined),44.2% (inactive),–
Cc1ccc(C)c(OCCC(=O)OCC(=O)N2CCN(c3ccccc3)CC2)c1,22.2% (inactive),–
CC1COc2ccccc2N1C(=O)c1ccc(F)cc1 (centres undefined),24% (inactive),–
COc1ccc(N(CC(=O)Nc2cc(OC)cc(OC)c2)S(=O)(=O)c2c(C)n[nH]c2C)cc1,-11.3% (inactive),–
COc1ccc(C)cc1N(C(=O)Cn1nnc(-c2ccc(C)o2)n1)C(C(=O)NC1CCCC1)c1ccncc1 (centres undefined),50.5% (inactive),–

SMILES,"activity change, negative = inhibition",Potency
O=C(CSCc1ccccc1)N1CCc2ccccc21,0.446% (inactive),–
O=S(=O)(/N=C(/Nc1ccccn1)c1ccccc1)c1ccc(Cl)cc1,38.3% (inactive),–
CS(=O)(=O)N1CCN=C1SCc1ccc(F)cc1,-15% (inactive),–
CCOC(=O)CCCN1CC(O)=C(c2nc3ccccc3s2)C1=N,20.7% (inactive),–
CCCCN(CCCC)CCNC(=O)CN1C(=O)COc2ccc(S(=O)(=O)N3CCOCC3)cc21,-12.1% (inactive),–
Cc1cc(NC(=O)CSc2nnnn2-c2ccc(F)cc2)no1,-1.67% (inactive),–
CCC(=O)Nc1ccc(S(=O)(=O)Nc2c(NC)c3ccccc3oc2=O)cc1,-2.82% (inactive),–
CC(=O)c1ccc(S(=O)(=O)N2CCN(C(=O)/C=C/c3ccc4ccccc4n3)CC2)cc1,16.1% (inactive),–
C=CCn1cnc2scc(-c3ccccc3)c2c1=O,16% (inactive),–
CCOC(=O)N1CCC(N2Cc3cccc(C(=O)Nc4c(C)cccc4CC)c3C2=O)CC1,-1.98% (inactive),–
CCOc1ccccc1N=C1NC(=O)CS1,-3.07% (inactive),–
CCCN1CCn2c3c(c4cc(Br)ccc42)CCCC31 (centres undefined),-5.16% (inactive),–
CNC(=S)N/N=C/c1cn(Cc2ccc(C)cc2)c2ccccc12,31.1% (inactive),–
Cc1cccc(CSc2nnc(NC(=O)CSc3nnc(C)s3)s2)c1,-14.5% (inactive),–
CC1(C)Cc2cccc(OCC(=O)NCc3ccccc3)c2O1,29.7% (inactive),–
COC(=O)c1sccc1NC(=O)c1ccc(Cl)cc1,-3.43% (inactive),–
COc1c(C)cccc1C(=O)Nc1cc(Cl)ccc1N1CCOCC1,1.38% (inactive),–
COc1cccc(OC)c1C(=O)NC(=S)NCc1ccco1,–,3.55 µM (active)
CN(C(=O)C1CCN(c2ncnc3c2nc2n3CCCCC2)CC1)C1CCCCC1,27.8% (inactive),–
O=C(O)c1ccc(Cn2c(=S)[nH]c3cc(Cl)ccc3c2=O)cc1,-1.95% (inactive),–
COc1ccc(-c2csc(NC(=O)CCCc3cccs3)n2)cc1,22.6% (inactive),–
CC(=O)c1cc(CN2CCC(n3nccc3NC(=O)c3ccccc3Cl)CC2)cs1,-1.16% (inactive),–
Cc1ccc(NC(=O)CN(C)Cc2ccc(F)cc2)c([N+](=O)[O-])c1,22.8% (inactive),–
CC(=O)N1c2ccc(S(=O)(=O)NCCC(=O)N(C)C3CCCCC3)cc2CC1C (centres undefined),7.64% (inactive),–
O=S(=O)(Nc1ccccc1Br)c1cccs1,1.13% (inactive),–
Oc1ccccc1C1=NN(c2ccccc2)C(c2ccccc2)C1 (centres undefined),-8.49% (inactive),–

SMILES,"activity change, negative = inhibition",Potency
COc1cc(N2C(=O)CSC2=S)cc(OC)c1OC,-36% (inactive),–
COc1cccc(C(C(=O)NC2CCCC2)N(C(=O)c2ccco2)c2cccc(C(C)=O)c2)c1OC (centres undefined),27% (inactive),–
COc1ccc(N2C(=O)CC(SC(C)C)C2=O)cc1 (centres undefined),4.5% (inactive),–
C=CCn1cc(Cl)cc(C(=O)Nc2ccccc2)c1=O,14.3% (inactive),–
Cc1cc(C)n(-c2nc(SCC(=O)N3CCCC3)c3c4c(sc3n2)CCCC4)n1,–,6.31 µM (active)
Cc1ccc(S(=O)(=O)c2nc(-c3cccs3)oc2NCc2cccnc2)cc1,7.35% (inactive),–
COc1ccc(/C=C/C(=O)NC(=S)NN2CCCCC2c2cccnc2)cc1 (centres undefined),–,7.08 µM (active)
COc1ccc(CCC(C)N2CCc3ccccc3C2)cc1 (centres undefined),9.94% (inactive),–
COc1cccc(NC(=O)c2ccccc2N(Cc2ccccc2)S(C)(=O)=O)c1,1.83% (inactive),–
CC(NC(=O)C1CCCN(S(=O)(=O)c2ccc(-n3cnnn3)cc2)C1)c1ccc(F)cc1 (centres undefined),-2.24% (inactive),–
CCCCCc1ccc(-c2ccc(C(=O)O)cc2)nc1,–,6.31 µM (active)
Cc1c(Cl)c([N+](=O)[O-])nn1Cc1ccc(C(=O)N/N=C\c2cc(Cl)ccc2O)o1,–,5.01 µM (active)
CCC(=O)Nc1nnc(S(=O)(=O)N(CC(C)C)c2ccccc2)s1,-21.1% (inactive),–
Cc1ccccc1N1CCN(S(=O)(=O)c2ccc3ccccc3c2)CC1,-16.6% (inactive),–
CSCCC(NS(=O)(=O)c1ccc(C)cc1)C(=O)NCCc1c[nH]c2ccccc12 (centres undefined),-0.592% (inactive),–
COC(=O)c1sc(-c2ccc(C(C)(C)C)cc2)cc1NC(=O)/C=C/C(=O)O,–,12.6 µM (active)
COc1ccc(Cn2c(O)c(/C=C3/C=CC=N3)c(=O)[nH]c2=O)cc1,-1.9% (inactive),–
Cc1ccc([N+](=O)[O-])cc1S(=O)(=O)N1CCCN(C)CC1,-22.4% (inactive),–
CC(C)[C@H](NC(=O)N1c2ccccc2NC(=O)[C@@H]1C(C)C)C(=O)N[C@H](C(=O)O)c1ccccc1,-2.3% (inactive),–
O=C(CN1C(=O)c2ccccc2C1=O)NCc1ccc(C(=O)O)cc1,-11.3% (inactive),–
CCOc1ccc(N(CC(=O)NCCc2ccc(F)cc2)S(=O)(=O)c2ccccc2)cc1,14.9% (inactive),–
COC(=O)c1c(NC(=O)C(=O)N2CCCCC2)sc2c1CC(C)(C)OC2,-35.1% (inactive),–
Cc1ccc(Nc2nc(N)nc(CSc3nnc(C)s3)n2)cc1,21.9% (inactive),–
Cc1onc(-c2c(Cl)cccc2Cl)c1C(=O)NNC(=O)c1c(-c2c(Cl)cccc2Cl)noc1C,27.9% (inactive),–
Cc1scc(C(=O)NNC(=S)NCc2ccccc2)c1C,–,2 µM (active)
CN(C)S(=O)(=O)c1cccc(NC(=S)NCc2ccc3c(c2)OCO3)c1,32.3% (inactive),–

SMILES,"activity change, negative = inhibition",Potency
CN1CCN(NC(=O)Nc2ccc(Br)cc2)CC1,16.6% (inactive),–
Cc1ccc(C)c(C(=O)N2CCC(n3nccc3NC(=O)C3CC3)CC2)c1,4.12% (inactive),–
Brc1ccc(-c2csc(N/N=C/c3ccc4c(c3)OCO4)n2)cc1,–,10 µM (active)
O=C(CN1CCCC1)Nc1sc2c(c1C(=O)Nc1ccccc1)CCCC2,–,5.01 µM (active)
N=C1/C(=C/c2cccn2-c2cccc([N+](=O)[O-])c2)C(=O)N=C2SC=CN12,–,5.01 µM (active)
O=C(O)C[C@@H]1NC(=O)[C@H](Cc2ccccc2)NC1=O,-1.37% (inactive),–
O=C(c1cccc(Br)c1)N1CCN(C2=NS(=O)(=O)c3ccccc32)CC1,24.5% (inactive),–
Cc1ccc(-c2nc3ccccc3[nH]2)cc1NC(=O)c1sc2ccccc2c1Cl,-7.38% (inactive),–
O=C1N/C(=C/c2cccn2-c2ccccc2)C(=O)N1c1cccc(Cl)c1,-33% (inactive),–
CCCCn1c(=S)[nH]c2cc(S(=O)(=O)N3CCCCC3)ccc21,–,11.2 µM (active)
COc1ccc(C(CNC(=O)COc2ccccc2OC)N2CCCCC2)cc1 (centres undefined),-9.48% (inactive),–
O=C(N/N=C\c1cccc(Br)c1)c1ccccc1-n1cccc1,-2.2% (inactive),–
COc1ccc2c(C)c(CCC(=O)NC3CC3)c(=O)oc2c1C,7.24% (inactive),–
O=C(Nc1ccc(F)cc1)C(=O)c1cn(CC(=O)N2CCOCC2)c2ccccc12,26% (inactive),–
O=C(CO/N=C/c1ccccc1O)NNC(=O)c1ccccc1Cl,–,20 µM (active)
CCOC(=O)CNc1nc(Cl)nc(Nc2ccccc2)n1,-7.07% (inactive),–
CCOC(=O)N1CCN(C(=O)COCc2cc(-c3ccc4c(c3)OCO4)on2)CC1,-3.42% (inactive),–
Cc1cc(C(=O)NC2CCCc3c2cnn3-c2cccc(C)c2C)c(C)o1 (centres undefined),-111% (inactive),–
CCn1c(NCCc2ccc(OC)c(OC)c2)nc2c1c(=O)n(C)c(=O)n2C,15% (inactive),–
CC(NC(=O)COc1ccc(-c2ccccc2)cc1)C1CCCO1 (centres undefined),-0.806% (inactive),–
CC1CCN(C(=O)c2ccc3c(=O)n4c(nc3c2)CCCCC4)CC1,-0.982% (inactive),–
C=CCn1c(=S)[nH]c2nc3c(cc2c1=O)COC(C)(C)C3,–,3.98 µM (active)
CCCCn1c(SCC(=O)NCC2CCCO2)nc2ccc(N3CCOCC3)cc2c1=O (centres undefined),–,2.51 µM (active)
CCOc1ccccc1-c1cc(C(=O)N2CCOCC2)c2ccccc2n1,28.2% (inactive),–
CC(=O)OC(C(=O)NC1CCCCC1)c1ccccc1 (centres undefined),-6.92% [at 10 µM] (inactive),–
CCOc1cc(C2C(C(=O)c3ccco3)=C(O)C(=O)N2Cc2ccccc2)ccc1O (centres undefined),-17.1% (inactive),–
